A number with no mark means an inactive call. Active and inactive are the calls of the source. Cut-off read from the data, not from the text of the source: active = fold change permeability below about 0.7 or above about 1.3; inactive = in between.

A short description of this experiment: modulators of brain endothelial barrier permeability, primary screen, cell-based, FITC-avidin fluorescence, HTS (AID 1963498). Note: test concentration not given here. As to conditions: actives lie on both sides.

Regarding `COC1=C(OC)C(=O)c2ccccc2C1=O`, the fold change permeability is 1.4 (active). Turning to `CCCN1C[C@H](CSC)C[C@@H]2c3cccc4[nH]cc(c34)C[C@H]21`, the fold change permeability is 1.1.

On to `C[N+](C)(C)CCOP(=O)(O)OP(=O)([O-])OC[C@H]1O[C@@H](n2ccc(N)nc2=O)C(O)[C@H]1O` (some centres not stated), for which the fold change permeability was 1.1.

Consider `Oc1cc2c(c(Cl)c1O)CCNCC2c1ccccc1` (configuration not stated), for which the fold change permeability is 1.6 (active). As for `CC(C)NCC(O)COc1ccc(CCOCC2CC2)cc1` (configuration not stated), the fold change permeability was 1.2. The same measure for `CC(C)(C)c1ccc(C(=O)Nc2ccc(Nc3ccccc3)cc2)cc1`: 1; for `NC(=O)c1sc(-c2ccsc2)cc1N`: 0.9; for `COc1cc2nc(N3CCCN(C)CC3)nc(NC3CCN(Cc4ccccc4)CC3)c2cc1OC`: 2.2 (active). With `NC(=O)c1cn(Cc2c(F)cccc2F)nn1`, the fold change permeability is 0.9. As to `CC1(C)OC(=O)C(c2cccc(F)c2)=C1c1ccc(S(C)(=O)=O)cc1`, the fold change permeability was 0.9. With `CCCCCN(CCCCC)C(=O)C(CCC(=O)O)NC(=O)c1ccc(Cl)c(Cl)c1` (configuration not stated), the fold change permeability was 1.4 (active).

In the case of `CCO/C([O-])=N/c1c[n+](N2CCOCC2)no1`, the fold change permeability is 0.8.

For the origin of these results see PubChem BioAssay.
